Measured values: PubChem BioAssay (NCI)
The panel holds about 83,000 compounds, 20% with a hit somewhere; the sample as a whole holds those more often.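 Each cell line was grown in a 96-well plate and treated with one concentration of compound for 48 hours. Values below 10 were considered active.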 Values without a mark were called inactive. Calls of active or inactive are those of the source.

System: MOLT-4 leukemia
Assay: NCI-60 one-dose screen, 48 h (100 = growth as untreated, 0 = no growth, -100 = all killed)
Conditions: 10 µM unless noted
Experimental: Growth inhibition of the MOLT-4 human tumor cell line is measured as a screen for anti-cancer activity. Cells are grown in 96 well plates and exposed to the test compound for 48 hours. Compounds are tested at a single concentration, which is 10^-5 M for most compounds. The reported endpoint is percent growth (GI% or GIPRCNT), where numbers from 0 - 100% represent growth inhibition, and numbers from -100% - 0 represent cell death. For example, a value of 40 represents 60% growth inhibition. A value of 0 means no net growth occurred over the course of the experiment. A value of -40 indicates 40% of cells at the beginning of the experiment died by the end of the experiment. A value of -100 means all cells are dead at the end of the experiment.
NCI-60 Human Tumor Cell Lines Screen was performed using the standard one-dose NCI protocol, which is described in more detail at https://dtp.cancer.gov/discovery_development/nci-60/default.htm.
Compounds with GIPRCNT values below 10 were considered active. Activity score was based on GIPRCNT using the following formula: […]
Score is 0 for GIPRCNT values of 100 or above, 50 for GIPRCNT values of 0, and 100 for GIPRCNT values of -100.

Question: How did the growth turn out when `N#Cc1c(Oc2ccc([N+](=O)[O-])cc2)nc2sc3cc(Cl)ccc3n2c1=N` was run?
Answer: 77.3%

Question: With `Cc1ccc2c(n1)C(=O)C(Oc1ccc(F)cc1)=CC2=O` as the compound, how does the growth read?
Answer: 66.2%

Question: How did the growth turn out when `N#C/C(=C\c1ccc(Br)cc1)n1nnc2ccccc21` was run?
Answer: 9.75% (active)

Question: For `O=C1C=CC(=Nc2cc(Br)c(O)c(Br)c2)C=C1`, which growth is on record?
Answer: -28.9% (active)

Question: With `O=C1Nc2ccccc2SC1c1ccccc1Cl` (stereo not given) as the compound, how does the growth read?
Answer: 86.4%

Question: Which growth does the source give for `COC1(CC[C@@H](C)COC2OC(CO)C(O)C(O)C2O)O[C@H]2C[C@H]3[C@@H]4CC=C5C[C@@H](OC6OC(CO)C(OC7OC(C)C(O)C(O)C7O)C(O)C6OC6OC(C)C(O)C(O)C6O)CC[C@]5(C)[C@H]4CC[C@]3(C)[C@H]2[C@@H]1C` (stereo not given in full) here?
Answer: -99.1% (active)

Question: With `CC(=[N-])N1CCC[C@@H](Nc2c3ccccc3nc3ccccc23)C1.[Cl][Pt].[NH-]CCC[NH-]` as the compound, how does the growth read?
Answer: 14.6%

Question: `O=C(Nc1ccccn1)[C@H](O)[C@@H](O)C(=O)N1CCOCC1` was tested. Which growth did it give?
Answer: 105%

Question: For `CC(=O)Nc1cccc(C2=CC(c3ccc(C)cc3)n3ncnc3N2)c1` (stereo not given), which growth is on record?
Answer: 87.9%

Question: How did the growth turn out when `CN(C)c1ccc(/C=C2\C=C(c3ccccc3)N(CCc3ccccc3)C2=O)cc1` was run?
Answer: 86.5%

Question: How did the growth turn out when `Cn1ccc(Cc2cnc(N)s2)n1` was run?
Answer: 93.3%

Question: `COc1ccc(C2CC(c3ccccc3)=NN2c2nc(C)c(C(C)=O)s2)cc1` (stereo not given) was tested. Which growth did it give?
Answer: 102%

Question: Which growth does the source give for `Cl.[Pt].[c-]1ccccc1-c1ccccn1.c1ccc(P(c2ccccc2)C([PH+](c2ccccc2)c2ccccc2)[PH+](c2ccccc2)c2ccccc2)cc1` here?
Answer: 13.8%

Question: How did the growth turn out when `Nc1ccc(-c2cc3c(Nc4ccc(OCc5cccc(F)c5)c(Cl)c4)ncnc3s2)cc1` was run?
Answer: 30%

Question: Which growth does the source give for `Cc1nc(Nc2ccc(NC(=S)Nc3ccccc3)cc2)nc2nc(SCc3ccccc3)[nH]c(=O)c12` here?
Answer: 87.4%

Question: `c1ccc2[nH]c(SSc3nc4ncncc4[nH]3)nc2c1` was tested. Which growth did it give?
Answer: 26%

Question: How did the growth turn out when `COc1cc(-c2ccc(N=Nc3c(O)c(C(=O)Nc4ccccc4OC)cc4ccccc34)c(OC)c2)ccc1N=Nc1c(O)c(C(=O)Nc2ccccc2OC)cc2ccccc12` was run?
Answer: 93.8%

Question: `COC(=O)[C@]12CC[C@@H](C)[C@H](C)[C@@H]1C1=CC[C@@H]3[C@@]4(C)C(C=O)=C[C@@](C)(CO)C4=CC[C@@]3(C)[C@]1(C)CC2` was tested. Which growth did it give?
Answer: 8.61% (active)

Question: How did the growth turn out when `Cc1cc2c(F)c(Oc3ncnc(Nc4ccc(N5C[C@@H](C)N[C@@H](C)C5)cc4)c3C#N)cc(F)c2[nH]1` was run?
Answer: -15.9% (active)

Question: Which growth does the source give for `Cc1cnc(Nc2ccc(N3CCN(C)CC3)cc2)nc1Nc1ccc(Cl)c(NS(=O)(=O)C(C)(C)C)c1` here?
Answer: 10% (active)

Question: `C[C@H]1[C@H]2C3=CC[C@@H]4[C@@]5(C)C/C(=C/c6ccncc6)C(=O)C(C)(C)[C@@H]5CC[C@@]4(C)[C@]3(C)CC[C@@]2(C(=O)N2CCN(C)CC2)CC[C@@H]1C` was tested. Which growth did it give?
Answer: 52.1%

Question: How did the growth turn out when `Cl.Fc1c[c-]c(-c2ccccn2)c(F)c1.[Pt].c1ccc([PH+](c2ccccc2)c2ccccc2[PH+](c2ccccc2)c2ccccc2)cc1` was run?
Answer: -28.3% (active)

Question: `CC(=O)Nc1ccc(C(=O)/C=C/c2ccccc2)cc1` was tested. Which growth did it give?
Answer: 81.6%

Question: With `CCn1c(Sc2nnc(Nc3ccccc3)s2)nc2c1c(=O)n(C)c(=O)n2C` as the compound, how does the growth read?
Answer: 110%

Question: For `CC(C)N(CCOC(=O)Nc1ccccc1Cl)C(C)C`, which growth is on record?
Answer: 88.6%

Question: `COc1ccc(OC)c(/C=C2\COc3ccc(O)cc3C2=O)c1` was tested. Which growth did it give?
Answer: 64.9%

Question: Which growth does the source give for `COc1cc2c(c(OC)c1OC)C(=O)/C(=C/c1cc(C)c(O)c(C)c1)S2` here?
Answer: 33.9%

Question: With `CC(C)OC(=O)OCOP(=O)(OCOC(=O)OC(C)C)C1CCCN(O)C1=O` (stereo not given) as the compound, how does the growth read?
Answer: 22.5%

Question: Which growth does the source give for `NC(=Nc1ccc(N)cc1)C(N)=Nc1ccc(N)cc1` here?
Answer: 124%

Question: Which growth does the source give for `COc1ccc(/C(C)=C(\c2ccc(Cl)cc2)c2ccc(OCCN3CCCCCC3)cc2)cc1F` here?
Answer: 26.6%

Question: For `C=C(C=O)[C@@H]1CC=C(C=O)CC1`, which growth is on record?
Answer: -40.8% (active)

Question: `CCN(CC)CCCNC(=O)c1ccc(N)cc1O` was tested. Which growth did it give?
Answer: 91%

Question: `COc1cc2oc(-c3cccc(C(=O)Nc4ccc(C)cc4)c3)cc(=O)c2c(OC)c1OC` was tested. Which growth did it give?
Answer: 54.7%

Question: With `Nc1nc(N)c(-c2ccc(Cl)cc2)c(/C=C/c2ccc([N+](=O)[O-])cc2)n1` as the compound, how does the growth read?
Answer: 27.6%

Question: `CCNCCNc1cc(C2CCCC2)c(C#N)c2nc3ccccc3n12` was tested. Which growth did it give?
Answer: -17.9% (active)

Question: For `CCN(CC)S(=O)(=O)c1ccc(O)c(NC(=O)c2[nH]c(C)c(C(C)=O)c2CCc2ccc(Cl)cc2)c1`, which growth is on record?
Answer: 28.3%

Question: Which growth does the source give for `Cn1ccnc1C(=O)/C=C/c1ccc(C(=O)Nc2ccc(S(F)(F)(F)(F)F)cc2)cc1` here?
Answer: -5.05% (active)

Question: For `COc1ccc(-c2cc(-c3cc(OC)ccc3O)[nH]c(=O)c2C#N)cc1`, which growth is on record?
Answer: 32%

Question: `Cc1cc(-c2ccc(N(C)C)cc2)c2sc(=O)[nH]c2n1` was tested. Which growth did it give?
Answer: 63.2%

Question: How did the growth turn out when `[2H]c1nc(Nc2ncc(F)c(-c3cc(F)c4nc(C)n(C(C)C)c4c3)n2)c([2H])c([2H])c1CN1CCN(C([2H])([2H])C([2H])([2H])[2H])CC1` was run?
Answer: 21.1%
